The values below come from PubChem BioAssay.

Activity calls are given as the source filed them.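 Rule for the calls: active = viability increase at or above a cutoff of the median across tested compounds plus 3 SD (cut at about 8.5% in these data, passing the limit was not always enough); inconclusive = some gains above the cutoff, reason not given; inactive = the rest.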

The nature of the assay: doxorubicin toxicity protection in MRP-1 cells – H69AR cells, CellTiter-Glo, duplicate, MRP-1 activator project, pilot screen (AID 807).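 Note: compound pretreatment 18-22 h then 72 h combined with doxorubicin; 0% = doxorubicin alone and 100% = vehicle without doxorubicin.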 The settings on record: H69AR viability with doxorubicin, CellTiter-Glo luminescence; at 10 µM; stronger effect = higher value.
`O=C(NCc1ccco1)c1ccc(CN2CCOCC2)cc1`: the viability increase was -3.13% (inactive).

For the molecule `CSc1nc2c(cnn2-c2ccc(C)c(C)c2)c(=O)[nH]1`, the viability increase was -8.82% (inactive). Turning to `O=C(CSc1oc(-c2ccc(F)cc2)nc1S(=O)(=O)c1ccc(F)cc1)NCC1CCCO1` (stereo not drawn), the viability increase was -7.22% (inactive). With `CCOc1ccc(-c2cc(CCCC(=O)Nc3cccc(OC)c3)no2)cc1` the figure was -5.12% (inactive); with `CSc1nc(N2CCN(CCO)CC2)c2sc3nc(-c4ccco4)c4c(c3c2n1)CCC4`, -8.19% (inactive); with `O=C(O)c1ccc(N2C(=O)CC(Cc3ccccc3)C2=O)cc1` (stereo not drawn), -1.42% (inactive). With `Cn1nc(-c2ccc(Cl)cc2)c2cc(C(=O)NCCN3CCOCC3)sc21` the figure was -7.41% (inactive); with `COc1cccc(C(=O)Nc2nnc(-c3ccc(Cl)cc3)o2)c1`, -3.33% (inactive); with `O=C(Nc1nnc(-c2cccs2)o1)c1cccc(F)c1`, -1.42% (inactive). Consider `COc1cc(OC)cc(C(=O)Nc2cccc(C(C)=O)c2)c1`, for which the viability increase was -2.42% (inactive). In the case of `CC1=C(C(=O)OCc2ccc3c(c2)OCO3)C(c2ccccc2)NC(=O)N1` (stereo not drawn), the viability increase is -4.88% (inactive). Next, `COc1ccc(OC)c(NC(=O)C(CC(C)C)NC(=O)C2CCCCC2)c1` (stereo not drawn): -5.29% (inactive); `CCn1c(=O)c(=O)[nH]c2cc(C(=O)NC3CCCc4ccccc43)ccc21` (stereo not drawn): -5.19% (inactive). With `c1coc(CNc2c3c(nc4ccccc24)CCC3)c1` the figure was -5.72% (inactive); with `O=C(Nc1nnc(-c2cccs2)o1)c1cccc(Oc2ccccc2)c1`, -6.06% (inactive); with `COc1cc2c(cc1OC)C(c1cccs1)NCC2` (stereo not drawn), -3.87% (inactive).

As to `COc1ccc(CCNC(=O)c2oc3ccc(S(=O)(=O)N4CCOCC4)cc3c2C)cc1OC`, the viability increase was -4.32% (inactive). Turning to `Cc1nc(N2CCN(Cc3ccc4c(c3)OCO4)CC2)c2oc3ccccc3c2n1`, the viability increase is -4.93% (inactive).

With `Cc1ccc(-c2nc(-c3ccccn3)no2)cc1`, the viability increase was -5.02% (inactive). Next, `CCOC(=O)C1=C(C)N=c2s/c(=C\c3ccncc3)c(=O)n2C1c1ccc2c(c1)OCO2` (stereo not drawn): -7.87% (inactive). `CN1C(=O)C(O)(CC(=O)c2ccccn2)c2cc(Br)ccc21` (stereo not drawn): the viability increase is -7.14% (inactive). With `O=C(CCS(=O)(=O)c1ccccc1)Nc1nc2c(s1)CCCC2` the figure was -8.89% (inactive); with `O=C(CN(C1CCCCC1)S(=O)(=O)c1ccccc1)N1CCCC1`, -2.08% (inactive).

With `Cc1ccccc1CN1C(=O)C(O)(CC(=O)c2ccncc2)c2ccccc21` (stereo not drawn), the viability increase was -5.61% (inactive). As for `CCN1CCN(c2cc(C)c3cc(NC(=O)c4ccc(Br)o4)ccc3n2)CC1`, the viability increase was -8.37% (inactive). Regarding `COc1ccc(NC(=O)NCCCN2CCN(c3cc(C)ccc3C)CC2)cc1`, the viability increase was -6.14% (inactive). For `COc1ccc(S(=O)(=O)Cc2ccc(C(=O)N3CCN(c4ccc(Cl)cc4)CC3)o2)cc1`, the viability increase was -4.86% (inactive).

Regarding `O=C(CSc1nc(-c2ccco2)cc(C(F)(F)F)n1)Nc1ccc(C(=O)N2CCCCC2)cc1`, the viability increase is -2.87% (inactive). Regarding `Cn1c(C(=O)NC2CCCCCC2)cc2c(=O)n(C)c3ccccc3c21`, the viability increase is -6.4% (inactive).

On to `CCNC(=O)CN(C1CCCCC1)S(=O)(=O)c1ccc(F)cc1`, for which the viability increase is -2.01% (inactive).

`COc1cc(C(=O)N2CCN(c3ccc(C)cc3C)CC2)cc(OC)c1OC`: the viability increase is -5% (inactive).

For `Cc1cc(N2CCN(S(=O)(=O)c3ccc(Cl)cc3)CC2)c2ccccc2n1`, the viability increase is -2.62% (inactive). For `OC(COc1ccc(C2C=CCC2)cc1)CN1CCCCC1` (stereo not drawn), the viability increase was -4.7% (inactive).
